Bioassay records from PubChem.
3T3 cytotox – Cytotoxic Profiling in NIH 3T3 Cell Line of Diverse Libraries Using Quantitative High-Throughput Screening. NIH 3T3 viability, CellTiter-Glo ATP luminescence, 48-72 h. hit rate 4.3% among 94,000. Potency, µM (series often up to 96.7 µM), without a hit: at the top dose activity change, negative = cytotoxicity, most hits filed as inhibitors. AID 1345082, 2018; note: nearly all actives have a fitted effect of over 55% in size
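Viability of NIH 3T3 cells after 48 or 72 hr compound treatment at 37 °C was assessed by CellTiter-Glo, with luminescence imaged following a 10 min room-temperature step.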
Luciferase inh – Firefly luciferase inhibition profiling of diverse chemical library using quantitative high-throughput screening; Luciferin 4-monooxygenase (Photinus pyralis), P08659; purified P. pyralis luciferase, luminescence, biochemical; Potency, µM (titrated, usually from 115 µM), usual class: inhibitors; hit rate 2.5% among 76,000; AID 1347043, 2019; note: nearly all actives have a fitted effect of over 65% in size
Target sequence (P08659 whole entry, looked up): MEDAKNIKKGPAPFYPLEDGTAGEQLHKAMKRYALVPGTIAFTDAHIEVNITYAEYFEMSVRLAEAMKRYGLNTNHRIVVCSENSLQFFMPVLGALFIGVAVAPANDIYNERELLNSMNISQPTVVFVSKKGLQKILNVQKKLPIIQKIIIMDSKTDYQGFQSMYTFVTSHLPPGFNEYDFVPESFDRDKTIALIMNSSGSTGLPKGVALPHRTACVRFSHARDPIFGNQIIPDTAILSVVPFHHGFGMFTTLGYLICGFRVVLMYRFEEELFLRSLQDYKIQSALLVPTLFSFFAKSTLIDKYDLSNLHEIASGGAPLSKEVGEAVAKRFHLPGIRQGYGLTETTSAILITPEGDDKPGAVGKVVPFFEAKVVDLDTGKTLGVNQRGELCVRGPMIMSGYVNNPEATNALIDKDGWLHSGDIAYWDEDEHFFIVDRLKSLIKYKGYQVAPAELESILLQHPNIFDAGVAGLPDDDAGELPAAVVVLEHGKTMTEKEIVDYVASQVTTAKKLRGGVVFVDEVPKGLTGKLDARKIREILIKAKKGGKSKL
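Cell-free enzyme assay, 10nM P. pyralis luciferase, luciferin and ATP each at 10uM. Inhibition profiled over a 6-point titration, read as luminescence.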
HEK293 tox – Cytotoxic Profiling in HEK 293 Cell Line of Diverse Libraries Using Quantitative High-Throughput Screening; Potency, µM (highest dose often 115 µM), without a hit: at the highest dose activity change, negative = cytotoxicity, usual class: inhibitors; hit rate 6.6% among 94,000; HEK 293 viability, ATP luminescence (CellTiter-Glo), 48-72 h; note: nearly all actives have a fitted effect of over 60% in size
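HEK 293 cells at 250 cells/well were exposed to compounds by pintool transfer for 48 or 72 hr at 37 degree Celsius, 5% CO2. Viability was read as ATP-coupled luminescence with CellTiter-Glo after 10 min at room temperature.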
NPR1 antag – Natriuretic polypeptide receptor (hNpr1) antagonism - Primary qHTS; Potency, µM (series often up to 46.3 µM), for inactives: at the highest dose activity change, negative = inhibition, hits mostly inhibitors; AID 1347048, 2019; hit rate 1.6% among 76,000; Atrial natriuretic peptide receptor 1 (Homo sapiens), P16066; HEK293 hNpr1 GloSensor cGMP, ANP-stimulated luminescence; calls by dose curve; note: nearly all actives have a fitted effect of over 60% in size
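Compound pre-incubated 30 min at room temperature on GloSensor-loaded HEK293 cells stably carrying hNpr1 and the pGS-40F cGMP biosensor. Stimulation uses hNppA at 0.1 nM final; luminescence is taken at baseline and 20 min post-agonist.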
SNCA viab count – GF-AFC viability counterscreen for inhibitors of alpha-synuclein gene (SNCA) expression. HEK-293-SNCA-luc viability, GF-AFC fluorescence, 24 h. Potency, µM (series often up to 57.1 µM), for inactives: at the highest dose activity change, negative = cytotoxicity, actives largely listed as cytotoxic. hit rate 0.12% among 150,000. AID 1671193, 2021;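 note: 0% = DMSO-treated cells and -100% = medium-only wells without cells; nearly all actives have a fitted effect of over 30% in size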
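Cytotoxicity counterscreen: after 24 h compound treatment of genome-edited SNCA-luciferase HEK-293 cells, live-cell protease substrate GF-AFC read by fluorescence after 30 min; activity scaled between DMSO (0%) and medium-only (-100%), curves Hill-fitted.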
SNCA expr inh – Primary qHTS assay for inhibitors of alpha-synuclein gene (SNCA) expression; HEK-293 SNCA-luciferase knock-in, luminescence, 24 h; hit rate 0.17% among 140,000; Potency, µM (series often up to 57.2 µM), without a hit: at the top dose activity change, negative = inhibition, actives largely listed as inhibitors;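 note: plate controls were DMSO cells for no effect and cell-free wells for full effect; nearly all actives have a fitted effect of over 45% in size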
The depositor's hits bear a star; i = inactive; ? = inconclusive; · = no result given; [ ] = another dose, or the depositor's remark. Hits are enriched below; roughly 7.2% of the tested compounds scored in any of these assays. Unless noted, calls come from the whole dose curve; as a rule, active = well fitted curve in the direction sought with a large enough effect; inconclusive = small, poorly fitted or top-dose-only effect, or another doubt; inactive = no such curve, though single readings can be large; an effect the other way counts as inactive or inconclusive. Unless noted, % is set by controls: 0 for no effect and ±100 for the full control effect; potency is the fitted concentration of half-maximal effect.

SMILES | 3T3 cytotox | Luciferase inh | HEK293 tox | NPR1 antag | SNCA viab count | SNCA expr inh
CC1=C[C@@H](CNCc2ccco2)[C@H](C(C)C)C[C@H]1Cc1nnc(-c2ccccc2F)o1 | ? | i | 79µM* | -21%[70.6 µM] | ? | ?
Cc1ccc(C(=O)N[C@@H]2CN(Cc3ccncc3)C[C@H]2CN(C)C)cc1C | -26% | i | 25µM* | 3% | 6% | -2%
O=C(c1ccc2c(c1)OCO2)N1CCCC(n2cc(-c3nc(-c4ccccc4)no3)nn2)C1 (stereo unspecified) | ? | ? | ? | 11µM* | ? | 52%
O=C(Nc1ccc2c(c1)OCCO2)N1CCC(CCc2nc(C3CCOCC3)no2)CC1 | ? | · | ? | · | -3% | 30%
CN1C(=O)C2(CCN(C(=O)c3ccnn3C)CC2)c2ccccc21 | i | i | 2% | -1% | -5% | 0%
CCOC(=O)C1(Cc2ccccc2C(F)(F)F)CCN(Cc2ccccn2)CC1 | ? | i | 40µM* | -1% | -11% | -14%
CCOC(=O)C1(Cc2cccc(OC)c2)CCCN(Cc2cccc(C)n2)C1 (stereo unspecified) | 3% | i | ? | 5% | -2% | -27%
COCCNc1ncc(-c2cccc(OC)c2)c2c1OCC2 | ? | 18µM* | ? | -3%[70.6 µM] | 7%[87.6 µM] | 134%[87.6 µM]
COc1ccc(CN2CCOc3nc(-c4cc(F)cc(F)c4)ncc3C2=O)cc1 | ? | i | ? | -24%[70.6 µM] | -12%[87.6 µM] | -2%[87.6 µM]
CC(Cn1cccn1)C(=O)N1CCC2(CC1)Nc1ccccc1NC2=O (stereo unspecified) | -15% | i | -2% | 1% | 10% | -22%
CC(C)CC(=O)NCC(c1ccc2c(c1)OCO2)N1CCN(c2ccccc2)CC1 (stereo unspecified) | · | · | · | · | -12% | -19%
COCCC(=O)NCCC1CCN(C(=O)Nc2ccc(C)cc2)CC1 | i | ? | 16% | 3% | 6% | 59%
COC(=O)[C@@H]1Cc2c([nH]c3ccccc23)[C@H]2C[C@@H](N3CCOCC3)C[C@@H](c3ccc(OC(F)(F)F)cc3)N21 | 45µM* | i | ? | 2% | 7% | 12%
O=C(Cc1cccc(F)c1)N1CCC(c2n[nH]c(=O)n2-c2ccccc2)CC1 | -27% | i | -12% | -4% | 1% | ?
COc1cccc(-c2ccc(C(=O)NCCN[S+](=O)([O-])c3ccccc3)cc2)c1 | ? | · | 45µM* | · | · | ·
CC(=O)N1CCCC2(C1)CN(C)c1ccc(C(=O)NCCc3ccccc3)cc12 (stereo unspecified) | -2%[138 µM] | i | ? | 7%[70.6 µM] | 0%[87.6 µM] | -10%[87.6 µM]
O=C(NCc1ccc(F)cc1)C1CN(C2CCCC2)C(=O)N1 (stereo unspecified) | -21%[138 µM] | · | ? | · | -1%[12.5 µM] | 11%[87.6 µM]
O=C(C1CCC1)N1CCCC(n2cc(-c3nc(-c4ccccc4)no3)nn2)C1 (stereo unspecified) | ? | 40µM* | ? | ? | -1% | 50%
CCc1nc(-c2c3n(c(=O)n(CC(=O)Nc4ccccc4OC)c2=O)CCCCC3)no1 | -3% | i | 1% | 4% | -7% | -12%
CC(=O)NCC(=O)N1CCCC(C(=O)Nc2cccc(-c3ccc(F)cc3)c2)C1 (stereo unspecified) | ? | i | ? | -9% | -14% | 3%
Cc1noc(C)c1-c1cc2cc(CNC3CC3)oc2c(NC2CCN(C)CC2)n1 | ? | i | 40µM* | -2%[70.6 µM] | ? | 44%[87.6 µM]
O=C(NCc1ccc(C(F)(F)F)cc1)C1CCCN(c2nccc(Nc3ccccc3F)n2)C1 (stereo unspecified) | 32µM* | · | ? | · | 5%[12.5 µM] | -10%
C#CCNC(=O)C1CCCCN1Cc1ccc(-c2ccsc2)cc1 (stereo unspecified) | -39% | · | 40µM* | · | 7% | -7%
